Assay outcomes: PubChem BioAssay, Emory University Molecular Libraries Screening Center
Measles inh: inhibitors of measles virus growth in cells, primary screen, measles RdRp inhibitor project, cell-based, single point, HTS. infected Vero cells, GFP fluorescence, 64 h; active compounds read low. z-score (no concentration beside the values). 33,000 compounds, 0.1% hits. AID 745, 2007; in the data active = z-score below about -3
Hits are given with their value; - = inactive. This excerpt belongs to a sample that is enriched for hits.

SMILES	Measles inh
COc1nc(Cl)cc(C)c1C(=O)NCc1ccc(Cl)cc1	-
Fc1ccccc1-c1nc(-c2ccccc2)c(-c2cccs2)[nH]1	-
Cc1ccc(C(=O)Nc2ccc(N3C(=O)c4cccc5cccc(c45)C3=O)cc2)cc1	-
Cc1ccc(Cl)cc1N1CCN(C(=O)c2cnn3c(C)c(Cc4ccc(Cl)cc4)c(C)nc23)CC1	-
CCOc1ccccc1-c1cc(C(=O)OC)c2ccccc2n1	-
CCOc1cc2[nH]c(=O)n(CCC(=O)NC3CCCCCC3)c(=O)c2cc1OCC	-
O=C(CC(NCc1ccccc1)C(=O)O)Nc1ccc(Cl)cc1 (stereo not drawn)	-
Cc1cccc(C(=O)Nc2sc3c(c2C(=O)NCc2ccco2)CCCC3)c1	-
COc1cc2c(cc1OC)C1C(C(=O)NCc3ccc(C)o3)c3ccccc3C(=O)N1CC2 (stereo not drawn)	-
COc1ccc(C(=O)Oc2cccc3cccnc23)cc1OC	-
CCCCCCSc1nnc(-c2ccco2)c(-c2ccco2)n1	-
O=C(NCCN1CCOCC1)C1CCCN(S(=O)(=O)c2cccc3nsnc23)C1 (stereo not drawn)	-
CCOc1ccc(NC(=O)CC23CC4CC(CC(C4)C2)C3)cc1	-
Cc1[nH]c2c(Br)ccc3c2c1CCN1C(=O)OC(C)(C)C31C (stereo not drawn)	-
CC1CCC(C(=O)NC(C(=O)N2CCN(c3ccc(F)cc3)CC2)C(C)C)CC1 (stereo not drawn)	-
CCN(CCNC(=O)C1CCCN(S(=O)(=O)c2cccc3nsnc23)C1)c1ccccc1 (stereo not drawn)	-3.26
CC1=C(C(=O)N2CCOCC2)C(c2ccc(C)cc2)n2c(nc3ccccc32)N1 (stereo not drawn)	-
Nc1ncc(N=Cc2cc([N+](=O)[O-])ccc2O)cn1	-
COC(=O)CC1Oc2ccccc2NC1=O (stereo not drawn)	-
COc1ccc(Cc2c(Cl)ncnc2Cl)cc1	-
CC(C)C1Cc2c(sc3nc(SCC(=O)O)n(Cc4ccccc4)c(=O)c23)CO1 (stereo not drawn)	-
O=C(CN1C(=O)CSc2ccc(S(=O)(=O)N3CCOCC3)cc21)NC1CCCCCCC1	-
O=C(NC1CCCCCCC1)C1c2ccccc2C(=O)N1CCCN1CCCCC1 (stereo not drawn)	-
CCCCN(CC)C(=O)Cn1c(=O)n(-c2ccc(C)c(C)c2)c(=O)c2c3c(sc21)CCC3	-
Cc1c(Cl)c(C)c([N+](=O)[O-])c(O)c1C=Nc1ccc(-c2nc3ncccc3o2)cc1	-
SMILES	Measles inh
O=C(c1ccc([N+](=O)[O-])cc1)N1N=C2CCCCCC2C1(O)C(F)(F)F (stereo not drawn)	-
O=C(CCN1C(=O)COc2ccccc21)NCCN1CCc2ccccc2C1	-6.44
CCCCCSc1nc2ccccc2[nH]1	-
CCc1ccc(C2C(C(=O)OC(C)(C)C)C(=O)CC(C)(O)C2C(=O)OC(C)(C)C)cc1 (stereo not drawn)	-
CC1CCC(NC(=O)C2c3ccccc3C(=O)N2CCCN2CCOCC2)CC1 (stereo not drawn)	-4.9
O=C(Nc1cccc(-c2nc3ccccc3s2)c1)c1ccc(Br)o1	-4.2
c1ccc(-c2cn3c4ccccc4n(CCN4CCCCC4)c3n2)cc1	-3.08
COc1ccc(CNC(=O)C2CCCN(C(=O)N(C)C)C2)cc1 (stereo not drawn)	-
Cc1cccc(C(=O)Nc2sc3c(c2C(=O)Nc2ccccc2Cl)CCC3)c1	-
COC(=O)c1ccccc1N1C(=O)C2C3CCC(C3)C2C1=O (stereo not drawn)	-3.72
O=C(Nc1ccc(Cl)cn1)C(Cc1ccccc1)NS(=O)(=O)c1ccc(Br)s1 (stereo not drawn)	-
COc1ccccc1Nc1ncc(C(=O)N2CCC(Cc3ccccc3)CC2)c2ccccc12	-
CC(=O)Nc1cc(C(=O)N2CCN(c3cc(Cl)ccc3C)CC2)ccc1Sc1ccc(C)cc1	-
CCOC(=O)c1nc(Nc2ccc(Oc3ccccc3)cc2)c2ccccc2n1	-
O=C(Nc1ccncc1)c1ccccc1Br	-
CCCCNC(=O)c1cccc(NS(=O)(=O)c2ccc(Cl)cc2)c1	-
CCCCOC(=O)c1ccccc1N1C(=O)C2C3CCC(C3)C2C1=O (stereo not drawn)	-
CCc1ccc(NC(=O)C2CCN(C(=O)c3ccccc3C)CC2)cc1	-4.97
CC(C)C(NS(=O)(=O)c1cccs1)C(=O)NCc1ccc(F)cc1 (stereo not drawn)	-
CC1=CC(C)(C)N(C(=O)CSc2nc3ccccc3o2)c2cc(C)ccc21	-
O=C(CSc1nc2c(c(=O)n1-c1ccc([N+](=O)[O-])cc1)SCC2)N1CCc2ccccc21	-
COc1ccccc1Nc1cc(C(=O)NCc2ccccc2Cl)c2ccccc2n1	-
CCOc1ccccc1N(C)C(=O)Cc1c(C(=O)O)[nH]c2ccc(Cl)cc12	-
CCc1nc2cccc([N+](=O)[O-])c2nc1CC	-
COCCCNC(=O)c1ccc2c(=O)n(CCOC)c(=O)[nH]c2c1	-
SMILES	Measles inh
Cc1ccccc1OCCn1c(SCC(N)=O)nc2ccccc21	-
CCOc1ccc(NC(=O)CN2C(=O)C3C4CCC(C4)C3C2=O)cc1 (stereo not drawn)	-3.2
Cc1cccc(C(=O)Nc2sc3c(c2C(=O)Nc2ccccc2Cl)CCCC3)c1	-4.4
O=C(Nc1cccc(-c2nc3cc(Cl)ccc3o2)c1)c1ccc(Br)o1	-
O=C(Cc1ccccc1)Nc1cccc(NC(=O)c2ccccc2Cl)c1	-
Cc1cn2c3ccccc3n(CCN3CCCCC3)c2n1	-
CC(=O)Oc1cccc2cccnc12	-
O=C(O)c1ccc(N2C(=O)C3C4C=CC(C4)C3C2=O)cc1 (stereo not drawn)	-
CCn1c(COc2ccccc2C)nc2ccccc21	-
N#Cc1ccc(N2C(=O)C3C4C=CC(C4)C3C2=O)cc1 (stereo not drawn)	-
Cc1nc2ccccc2c2ccccc12	-
COc1ccc2nc3sc(C(=O)NCCN4CCOCC4)cc3cc2c1	-
NS(=O)(=O)c1ccc(CCNC(=O)C2CCCN(S(=O)(=O)c3cccc4nsnc34)C2)cc1 (stereo not drawn)	-
O=C(NCc1cccs1)c1ccc(N2CC3CC(C2)c2cccc(=O)n2C3)c(NC(=O)c2cccs2)c1 (stereo not drawn)	-
CCOc1cc(C2NC(=S)NC(C)=C2C(=O)Nc2ccc(F)cc2)ccc1O (stereo not drawn)	-
COc1ccccc1OCCCCCCN1CCOCC1	-
CC(C)OC(=O)c1c(NC(=O)c2ccc(Cl)c([N+](=O)[O-])c2)sc2c1CCCC2	-3.8
CCOc1ccccc1NC(=O)C1=C(C)NC(=O)NC1c1ccccc1F (stereo not drawn)	-
O=C(CCn1nc(-c2ccccc2)c2ccccc2c1=O)NCc1cccnc1	-
COC(=O)c1c(NC(=O)c2ccc(C)c([N+](=O)[O-])c2)sc2c1CCC2	-
Cc1nnc2n1N=C(c1ccc(F)cc1)CS2	-
O=c1c2ccccc2c(-c2ccc(Cl)cc2)nn1-c1cc(N2CCNCC2)ccc1[N+](=O)[O-]	-
COCc1nc2ccccc2n1CCOc1ccccc1C	-3.42
Cc1ccccc1C(=O)N1CCC(C(=O)Nc2ccccc2C(F)(F)F)CC1	-
Cc1c(C(=O)OCC2CCCCC2)[nH]c2c1C(=O)CC(c1cccs1)C2 (stereo not drawn)	-
CCN(CC)C(=O)c1ccc2c(=O)n(-c3cc(OC)ccc3OC)c(=S)[nH]c2c1	-5.5
Nc1cc(=O)nc(SCC(=O)Nc2nc3ccccc3s2)n1-c1ccccc1	-
Cc1cccc(C)c1OCCCCCCN1CCOCC1	-
